# Screening results as filed in PubChem.
# Only some compounds are listed: those with a hit (about 4.1% of all), similar ones and a draw of the others.
# ssDAF-12 act – activators of S. stercoralis DAF-12 nuclear receptor; HEK293 ssDAF-12/GRIP1 lit1-tk-luc reporter, luminescence; % of 3 µM dafachronic acid response; activation, % at 6.8 µM; 370,000 compounds, 1% hits; AID 652126;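 active means activation above the mean over all tested compounds plus 3 SD, cut at about 0.9% in these data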;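 further: 0% = DMSO-only wells and 100% = 3 µM delta7-dafachronic acid wells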
# DAX1 inh-1 – inhibitors of human orphan nuclear receptor DAX1 (NR0B1); HEK293 Gal4-DAX1 luciferase reporter, luminescence; inhibition, % at 6.75 µM; 340,000 compounds, 0.99% hits; AID 504766;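 active means inhibition above the mean over all tested compounds plus 3 SD, cut at about 4.2% in these data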;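 further: 0% = DAX1-transfected cells with DMSO and 100% = empty-vector control cells with DMSO; inhibition shows as a rise in luminescence from relieved DAX1 repression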
# Target sequence (P51843 207-470 limits assumed): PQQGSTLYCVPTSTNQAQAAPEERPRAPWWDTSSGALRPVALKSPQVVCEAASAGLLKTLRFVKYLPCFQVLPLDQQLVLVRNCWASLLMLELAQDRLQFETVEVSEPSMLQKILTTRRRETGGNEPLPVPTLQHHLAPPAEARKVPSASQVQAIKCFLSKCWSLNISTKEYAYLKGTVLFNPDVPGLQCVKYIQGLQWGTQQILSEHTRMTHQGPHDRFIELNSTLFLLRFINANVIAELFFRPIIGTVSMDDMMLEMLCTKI
# DAX1 inh-2 – inhibitors of DAX1 repression of SF-1 activated StAR promoter; HEK293T StAR-luciferase reporter, SF-1/DAX-1 repression relief; inhibition, % at 6.8 µM; 370,000 compounds, 1.1% hits; AID 652010;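 active means inhibition above the mean over all tested compounds plus 3 SD, cut at about 3.6% in these data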;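 further: 0% = DAX-1 cells with DMSO and 100% = cells lacking DAX-1 with DMSO; higher inhibition means more luminescence from relief of DAX-1 repression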
# hcDAF-12 act – H. contortus DAF-12 activation, primary screen; HEK293 hcDAF-12 lit1-tk-luc reporter, luminescence; 0% DMSO, 100% Δ7-dafachronic acid; activation, % at 6.8 µM; 370,000 compounds, 1.4% hits;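 active means activation above the mean of all tested compounds plus 3 SD, cut at about 5.5% in these data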;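 further: 100% = response to 3 µM Δ7-dafachronic acid high control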
# hgDAF12 agonist – hgDAF-12 agonism, primary luciferase screen. HEK293 GAL4-hgDAF12 UAS-luciferase reporter, agonist luminescence; normalized to butyrate control. 370,000 compounds, 1.8% hits. activation, % at 6.8 µM;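 active means activation above a cutoff set at the mean of all screened compounds plus 3 SD, cut at about 10% in these data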;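 further: 0% = DMSO wells and 100% = sodium butyrate wells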
# hgDAF12 ag – confirmation of H. glycines DAF-12 agonists. HEK293 GAL4-hgDAF12 luciferase reporter, agonist mode; percent of butyrate response. shares compounds with hgDAF12 agonist. 3,300 compounds, 80% hits. activation, % at 6.8 µM;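 active means mean activation over triplicate wells above the hit cutoff derived from the earlier primary screen, cut at about 11% in these data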;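 further: 0% = DMSO low control and 100% = 2 mM sodium butyrate high control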
# LXRb DAF12 ctr – activates human LXR-beta, counter-screen for DAF-12 agonists; 3,300 tested, under 10 active; activation, % at 6.8 µM; HEK293 Gal4-LXR luciferase reporter, 24 h; shares compounds with hgDAF12 agonist;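 active means mean activation of the triplicate above a set limit carried over from the primary screen, none filed active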
# * = called active by the depositor; · = no result given.
SMILES,ssDAF-12 act,DAX1 inh-1,DAX1 inh-2,hcDAF-12 act,hgDAF12 agonist,hgDAF12 ag,LXRb DAF12 ctr
COc1ccc(/C=C2\CC3(OC(=O)c4ccco4)CCCN2C3)cc1 (stereo unspecified),-1,·,1,1,-3,·,·
COc1ccc(NC(=O)CCN2CCN(S(=O)(=O)c3ccc(Cl)cc3)CC2)cc1,-2,-2,-1,-1,-2,·,·
Oc1ccc(-c2cnc3ccccc3n2)cc1,-1,3,2,4,15*,20*,1
O=C(NCCc1ccccc1)NC1CCCCC1,0,1,3,5,14*,10,1
Cc1nc2scc(C)n2c(=O)c1S(=O)(=O)Nc1ccc(OC(F)(F)F)cc1,-1,0,-3,-1,-3,·,·
C=CCN=C1NC(c2cccc(Cl)c2)C(C(=O)OC)=C(C)N1C (stereo unspecified),-1,·,0,-1,0,·,·
COc1ccc2oc(=N)c(C(=O)Nc3ccc(F)cc3)cc2c1,0,-1,0,0,-1,·,·
Fc1ccc(/C=C/c2nnc(-c3cccs3)o2)cc1,0,2,3.7*,4,15*,12*,1
CC(=O)Nc1cccc(-c2cn3ccc(C)cc3n2)c1,0,0,3.9*,3,14*,12*,1
Cc1ccc(-c2nc3ccc(Br)cn3c2Cc2cccc(F)c2)cc1,0,·,3,1,21*,10*,1
Cc1occc1C(=O)Nc1ccc2c(c1)CCC2,1,1,3.9*,3,15*,15*,1
C/C(=N/NC(=O)c1ccccn1)c1ccncc1,1,2,2,5,14*,9,0
Cc1ccc(/C=C/C(=O)Nc2nccs2)o1,-1,3,2,2,7,·,·
Cc1ccc2nc(-c3ccc(Cl)cc3)c(Cc3cccc(Cl)c3)n2c1,-1,·,3.9*,2,13*,3,0
Cc1ccc(S(=O)(=O)/N=C(/NNC(=O)c2cccc(Cl)c2)c2ccccc2)cc1,1,1,2,5,14*,21*,1
CCCC(=O)N1CCC[C@]2(CC[C@@H](CCC(=O)OCC)O2)C1,0,·,0,0,10,·,·
CCC(C)NC(=O)Cn1c(COc2ccc(Cl)cc2Cl)nc2ccccc21 (stereo unspecified),0,0,3,3,16*,17*,1
CCn1c(C)nc2cc(C(=O)N/N=C/c3ccccc3C)ccc21,0,1,3,3,14*,14*,1
CC(C)C(=O)Nc1ccc(-c2nnc(-c3ccccc3)o2)cc1,1,4,2,5,14*,17*,1
CC(=O)Nc1ccc(-c2cc(NC(C)=O)n(-c3ccccc3)n2)cc1,-1,0,-1,-1,2,·,·
COc1cccc(Nc2nc3ccc(OC)cc3s2)c1,0,2,3,3,17*,18*,1
COc1ccc2c(c1)CCCN2C(=O)C1CCCN(S(=O)(=O)c2ccc(C(C)(C)C)cc2)C1 (stereo unspecified),-2,·,-3,-5,-6,·,·
CC(=O)Nc1c(O)nc(SCC(=O)Nc2ccc(C(C)=O)cc2)[nH]c1=O,-1,1,0,3,14*,12*,0
CCSCC(C)(C)n1[nH]c2ccccc2c1=O,-1,0,0,0,14*,-2,0
COC(=O)[C@H](CC(C)C)N(CCCc1cn(CC2CCCCC2)nn1)S(=O)(=O)c1ccc(F)cc1Br,-2,·,-2,-3,-5,·,·
CCOC(=O)/C(C#N)=C/c1cn(CCC(=O)O)nc1-c1ccccc1,-2,-1,0,-1,-4,·,·
COc1ccc(C(=O)Nc2nc3cc4c(cc3s2)OCO4)c(OC)c1,-1,2,3,2,17*,17*,1
CC(=O)COc1ccc2cc(-c3ccccc3)c(=O)oc2c1,0,3,2,6.2*,17*,17*,1
